# Laboratory results: the supplement of paper PMC8728848
# The entries come from a sample that favours the strongest signals as a whole.
# Key:
# Experiment in all cases: glycan array binding signal (z-score within array); higher = stronger binding
# Conditions in all cases: glycan notation: IUPAC condensed, linker removed
# [1] = molecular target: Gal3S(b1-4)Glc
# Outline: (§1)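 Arrays were curated from the Consortium for Functional Glycomics database, 3228 in total, and kept only where the protein sequence was available. Binding is expressed as a within-array Z-score. This score was averaged across arrays of the same protein sequence at different concentrations or buffers and across linkers, and negative values can be read as non-binding.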
# [2] = molecular target: Gal3S(b1-4)[Fuc(a1-3)]GlcNAc6S
# Outline: as §1
# [3] = molecular target: GalNAc(b1-3)Gal(a1-4)Gal(b1-4)GlcNAc(b1-3)Gal(b1-4)Glc
# Outline: as §1
# [4] = molecular target: GalNAc(b1-4)Gal(b1-4)Glc
# Outline: as §1
# [5] = molecular target: GlcNAc(b1-2)Man(a1-3)[GlcNAc(b1-2)Man(a1-6)]Man(b1-4)GlcNAc(b1-4)[Fuc(a1-6)]GlcNAc
# Outline: as §1
# [6] = molecular target: GlcNAc(b1-2)[GlcNAc(b1-6)]Man(a1-6)[GlcNAc(b1-2)Man(a1-3)]Man(b1-4)GlcNAc(b1-4)GlcNAc
# Outline: as §1
# [7] = molecular target: GlcNAc(b1-3)Gal(b1-4)GlcNAc(b1-2)[GlcNAc(b1-3)Gal(b1-4)GlcNAc(b1-6)]Man(a1-6)[GlcNAc(b1-3)Gal(b1-4)GlcNAc(b1-2)Man(a1-3)]Man(b1-4)GlcNAc(b1-4)GlcNAc
# Outline: as §1
# [8] = molecular target: GlcNAc(b1-3)Gal(b1-4)GlcNAc(b1-3)Gal(b1-4)GlcNAc(b1-3)GalNAc
# Outline: as §1
# [9] = molecular target: Man(a1-3)[Man(a1-6)]Man(b1-4)GlcNAc(b1-4)GlcNAc
# Outline: as §1
# [10] = molecular target: Man(a1-3)[Man(a1-6)]Man(b1-4)GlcNAc(b1-4)[Fuc(a1-6)]GlcNAc
# Outline: as §1
# [11] = molecular target: Neu5Ac(a2-3)Gal(b1-3)GlcNAc(b1-2)Man
# Outline: as §1
# [12] = molecular target: Neu5Ac(a2-3)Gal(b1-3)GlcNAc(b1-6)GalNAc
# Outline: as §1
# [13] = molecular target: Neu5Ac(a2-3)Gal(b1-3)[Fuc(a1-4)]GlcNAc
# Outline: as §1
# [14] = molecular target: Neu5Ac(a2-3)Gal(b1-3)[Fuc(a1-4)]GlcNAc(b1-3)Gal(b1-3)[Fuc(a1-4)]GlcNAc
# Outline: as §1
# [15] = molecular target: Neu5Ac(a2-3)Gal(b1-4)GlcNAc(b1-2)[Neu5Ac(a2-3)Gal(b1-4)GlcNAc(b1-6)]Man(a1-6)[Neu5Ac(a2-3)Gal(b1-4)GlcNAc(b1-2)Man(a1-3)][GlcNAc(b1-4)]Man(b1-4)GlcNAc(b1-4)GlcNAc
# Outline: as §1
# [16] = molecular target: Neu5Ac(a2-3)Gal(b1-4)GlcNAc(b1-3)Gal(b1-4)GlcNAc(b1-2)Man(a1-3)[Neu5Ac(a2-3)Gal(b1-4)GlcNAc(b1-3)Gal(b1-4)GlcNAc(b1-2)Man(a1-6)]Man(b1-4)GlcNAc(b1-4)GlcNAc
# Outline: as §1
# [17] = molecular target: Neu5Ac(a2-3)Gal(b1-4)[Fuc(a1-3)]GlcNAc(b1-3)GalNAc
# Outline: as §1
# [18] = molecular target: Neu5Ac(a2-3)Gal6S(b1-4)GlcNAc
# Outline: as §1
# [19] = molecular target: Neu5Ac(a2-3)Gal6S(b1-4)[Fuc(a1-3)]GlcNAc
# Outline: as §1
# [20] = molecular target: Neu5Ac(a2-3)[Neu5Ac(a2-6)]GalNAc
# Outline: as §1
# [21] = molecular target: Neu5Ac(a2-6)Gal(b1-4)GlcNAc(b1-2)Man(a1-3)[GlcNAc(b1-4)][Neu5Ac(a2-6)Gal(b1-4)GlcNAc(b1-2)Man(a1-6)]Man(b1-4)GlcNAc(b1-4)GlcNAc
# Outline: as §1
# [22] = molecular target: Neu5Ac(a2-6)Gal(b1-4)GlcNAc(b1-2)Man(a1-3)[Neu5Ac(a2-6)Gal(b1-4)GlcNAc(b1-2)Man(a1-6)]Man(b1-4)GlcNAc(b1-4)GlcNAc
# Outline: as §1
# [23] = molecular target: Neu5Ac(a2-6)Gal(b1-4)GlcNAc(b1-2)Man(a1-6)[Gal(b1-4)GlcNAc(b1-2)Man(a1-3)]Man(b1-4)GlcNAc(b1-4)GlcNAc
# Outline: as §1
# [24] = molecular target: Neu5Ac(a2-6)Gal(b1-4)GlcNAc(b1-2)[Neu5Ac(a2-6)Gal(b1-4)GlcNAc(b1-4)]Man(a1-3)[GlcNAc(b1-4)][Neu5Ac(a2-6)Gal(b1-4)GlcNAc(b1-2)[Neu5Ac(a2-6)Gal(b1-4)GlcNAc(b1-6)]Man(a1-6)]Man(b1-4)GlcNAc(b1-4)GlcNAc
# Outline: as §1
# [25] = molecular target: Neu5Ac(a2-8)Neu5Ac(a2-3)[GalNAc(b1-4)]Gal(b1-4)Glc
# Outline: as §1
# [26] = molecular target: Neu5Ac9Ac(a2-6)Gal(b1-4)GlcNAc
# Outline: as §1
# [27] = molecular target: Neu5Gc(a2-6)Gal(b1-4)GlcNAc
# Outline: as §1
binder,measurement,setting,value
"Arath Fbox (Arabidopsis thaliana), NP_178341.1 (protein) EFTWGRKRRVKSESSPFDSFPEDCISYIISFTNPRDACVAATVSKTFESTVKSDIIWEKFLPADYESLIPPSRVFSSKKELYFSLCNDPVLFDDDKKSVWLEKASGKRCLMLSAMNLSIIWGDNPQYWQWIPIPESRFEKVAKLRDVCWFEIRGRTNTRVLSPRTRYSAYIVFKGVDKCYGFQNVAIEAAVGVVGQEPSRRLICFSEAIRRGRRNVVKPKQREDGWMEIELGEFFNDGGIMDNDEIEMSALETKQLNRKCGLIIQGIEIRPAKILAAAAASFLEQKLISEEDLNSAVDHHHHHH",glycan array binding signal (z-score),[1],1
same,glycan array binding signal (z-score),[2],2.7
same,glycan array binding signal (z-score),[3],-0.087
same,glycan array binding signal (z-score),[4],0.06
same,glycan array binding signal (z-score),[5],0.585
same,glycan array binding signal (z-score),[6],-0.389
same,glycan array binding signal (z-score),[7],0.161
same,glycan array binding signal (z-score),[8],-0.761
same,glycan array binding signal (z-score),[9],-0.721
same,glycan array binding signal (z-score),[10],-0.72
same,glycan array binding signal (z-score),[11],-0.092
same,glycan array binding signal (z-score),[12],-0.024
same,glycan array binding signal (z-score),[13],-0.597
same,glycan array binding signal (z-score),[14],0.221
same,glycan array binding signal (z-score),[15],-0.75
same,glycan array binding signal (z-score),[16],2.64
same,glycan array binding signal (z-score),[17],2.69
same,glycan array binding signal (z-score),[18],-0.45
same,glycan array binding signal (z-score),[19],-0.559
same,glycan array binding signal (z-score),[20],-0.205
same,glycan array binding signal (z-score),[21],-0.647
same,glycan array binding signal (z-score),[22],-0.41
same,glycan array binding signal (z-score),[23],3.21
same,glycan array binding signal (z-score),[24],-0.533
same,glycan array binding signal (z-score),[25],-0.467
same,glycan array binding signal (z-score),[26],-0.681
same,glycan array binding signal (z-score),[27],2.49
